Screening results (PubChem BioAssay)
Hits are enriched below; roughly 1.3% of the tested compounds scored in any of these assays.
LYPLA1 counter: LYPLA1 (human) inhibition in PME1 counter-screen | AID 2174 | recombinant LYPLA1, FP-Rh probe fluorescence polarization | 320,000 compounds, 0.16% hits | inhibition, % at 5.9 µM;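 active means inhibition above the mean of all tested compounds plus 3 SD, set per campaign, cut at about 14% in these data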;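 further: inhibitors block serine hydrolase probe labeling of LYPLA1 so polarization falls; 0% = enzyme with DMSO and 100% = wells lacking LYPLA1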
Target sequence (O75608 whole entry, looked up): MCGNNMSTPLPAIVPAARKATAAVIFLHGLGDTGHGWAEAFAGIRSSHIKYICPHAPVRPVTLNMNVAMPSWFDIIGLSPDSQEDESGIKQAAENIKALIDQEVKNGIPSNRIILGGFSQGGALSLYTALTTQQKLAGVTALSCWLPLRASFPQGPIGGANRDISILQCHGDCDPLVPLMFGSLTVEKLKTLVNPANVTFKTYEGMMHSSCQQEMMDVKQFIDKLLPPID
LYPLA2 inh: blocks human lysophospholipase 2, a PME1 counter-screen; inhibition, % at 5.9 µM; 320,000 compounds, 0.38% hits; recombinant LYPLA2, FP-Rh probe fluorescence polarization; O95372;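 active means inhibition above the screen-wide mean plus 3 SD, limit set per campaign, cut at about 26% in these data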;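 further: 0% = LYPLA2 with DMSO and 100% = wells lacking LYPLA2 enzyme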
Target sequence (O95372 whole entry, looked up): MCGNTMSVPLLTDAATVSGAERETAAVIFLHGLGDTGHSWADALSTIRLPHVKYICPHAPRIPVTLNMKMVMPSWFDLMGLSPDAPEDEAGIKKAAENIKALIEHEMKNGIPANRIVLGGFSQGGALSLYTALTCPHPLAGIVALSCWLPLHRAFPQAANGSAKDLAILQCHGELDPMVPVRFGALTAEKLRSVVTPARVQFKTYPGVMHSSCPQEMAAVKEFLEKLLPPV
Fam108B counter: counter-screen for RBBP9 inhibitors: inhibitors of mouse Fam108B; inhibition, % at 9.51 µM; recombinant Fam108B, FP-Rh probe fluorescence polarization; 300,000 compounds, 0.33% hits;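 active means inhibition above the screen mean inhibition plus 3 SD, computed separately per campaign, cut at about 18% in these data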;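 further: inhibitors lower polarization as less probe binds the enzyme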
PREPL inhibitor: inhibits the human prolyl oligopeptidase-like enzyme. Q4J6C6. recombinant PREPL, fluorescence polarization activity-based probe. inhibition, % at 5.96 µM. 320,000 compounds, 0.68% hits. AID 2751; in the data active means inhibition above about 43%;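 further: 0% = enzyme with DMSO and 100% = wells lacking enzyme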
PME-1 inh: blocks human protein phosphatase methylesterase 1; Q9Y570; recombinant PME-1, FP-Rh probe fluorescence polarization; 320,000 compounds, 0.53% hits; inhibition, % at 5.9 µM;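 active means inhibition above the campaign mean of all compounds plus 3 SD, cut at about 26% in these data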;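 further: competitive labeling of PME-1 active site by serine hydrolase directed probe; 0% = PME-1 with DMSO and 100% = wells lacking PME-1 enzyme; inhibitors block probe labeling so polarization falls and inhibition rises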
* = called active by the depositor.

What do the screens show for `CC(=O)c1sc(N/N=C\c2ccccc2O)nc1C`?
LYPLA1 counter: 1; LYPLA2 inh: -2; Fam108B counter: 4; PREPL inhibitor: 14; PME-1 inh: 15

How did CCOC(=O)Cc1csc(NC(=O)c2sc3nc4ccc(C)cc4cc3c2N)n1 do in these assays?
LYPLA1 counter: -7; LYPLA2 inh: -4; Fam108B counter: 9; PREPL inhibitor: 7; PME-1 inh: 58*

Results for CN(C)C(CNC(=O)c1ccc(S(=O)(=O)N(C)C)cc1)Cc1ccccc1 (stereo not drawn) ?
LYPLA1 counter: 5; LYPLA2 inh: 9; Fam108B counter: 0; PREPL inhibitor: 8; PME-1 inh: -2

How did COC(=O)c1[nH]c2cccc(OC)c2c1NC(=O)C(C)N1CCC(C)CC1 (stereo not drawn) do in these assays?
LYPLA1 counter: 2; LYPLA2 inh: 2; Fam108B counter: -3; PREPL inhibitor: 12; PME-1 inh: -3

How did CCn1c(=O)c2cc(C(=O)Nc3ccc(OC)cc3OC)sc2c2ccccc21 do in these assays?
LYPLA1 counter: 3; LYPLA2 inh: 0; Fam108B counter: -1; PREPL inhibitor: 4; PME-1 inh: 32*

How did O=C(Nc1oc2ccccc2c(=O)c1-c1ccc(Br)cc1)c1ccco1 do in these assays?
LYPLA1 counter: 0; LYPLA2 inh: 1; Fam108B counter: -1; PREPL inhibitor: -8; PME-1 inh: -5

What do the screens show for `CC(=O)N1c2ccc(S(=O)(=O)NCCC(=O)NCCc3ccc(C)cc3)cc2CC1C` (stereo not drawn)?
LYPLA1 counter: 1; LYPLA2 inh: 5; Fam108B counter: 6; PREPL inhibitor: 7; PME-1 inh: 5

Results for CC(=O)N1CCN(c2ccc(NC(=S)NC(=O)COc3ccc(C(C)(C)C)cc3)cc2)CC1 ?
LYPLA1 counter: 1; LYPLA2 inh: 12; Fam108B counter: 0; PREPL inhibitor: 36; PME-1 inh: 40*

How did CCOc1cccc(/C=C/c2ccc3cccc(O)c3n2)c1O do in these assays?
LYPLA1 counter: -6; LYPLA2 inh: -3; Fam108B counter: 3; PREPL inhibitor: 23; PME-1 inh: 36*

Results for CC(C)(C)OC(=O)N1CC=C2C(C#N)=C(N)C(C#N)(C#N)C(c3cccs3)C2C1 (stereo not drawn) ?
LYPLA1 counter: 1; LYPLA2 inh: -4; Fam108B counter: -5; PREPL inhibitor: -4; PME-1 inh: 9

How did COc1cc2nc(Nc3ccc(F)cc3)nc(N)c2cc1OC do in these assays?
LYPLA1 counter: 0; LYPLA2 inh: 3; Fam108B counter: 6; PREPL inhibitor: 21; PME-1 inh: 0

How did Cc1ccc2c(c1)C(=O)C(=O)N2Cc1ccc(Cl)cc1 do in these assays?
PREPL inhibitor: 13

What do the screens show for `Cc1ccc(S(=O)(=O)N[C@@H](C)C(=O)N2CCC(C(=O)N[C@@H](Cc3ccccc3)C(=O)O)CC2)cc1`?
LYPLA1 counter: 2; LYPLA2 inh: 6; Fam108B counter: 0; PREPL inhibitor: 8; PME-1 inh: 9

How did CCCc1cc(=O)c2ccc(OC/C(C)=N/O)cc2o1 do in these assays?
LYPLA1 counter: 1; LYPLA2 inh: 5; Fam108B counter: 1; PREPL inhibitor: -1; PME-1 inh: 3

How did CC(=O)Nc1ccc(Nc2nc(C)c([N+](=O)[O-])c(Nc3ccccc3)n2)cc1 do in these assays?
LYPLA1 counter: 0; LYPLA2 inh: 11; Fam108B counter: 12; PREPL inhibitor: 20; PME-1 inh: 30*

How did COc1cc2c(cc1OC)C(c1cc(Br)ccc1F)N(C(=O)CCl)CC2 (stereo not drawn) do in these assays?
LYPLA1 counter: -3; LYPLA2 inh: 5; Fam108B counter: -5; PREPL inhibitor: -4; PME-1 inh: 31*

What do the screens show for `CCN(CC)C(=O)c1ccc(-c2nnc(Nc3ccc(C(=O)N(C)C)cc3)c3ccccc23)cc1`?
LYPLA1 counter: 4; LYPLA2 inh: -11; Fam108B counter: -6; PREPL inhibitor: 1; PME-1 inh: -2

Results for N=c1n(Cc2ccccc2)c2ccccc2n1CC(O)c1ccccc1 (stereo not drawn) ?
LYPLA1 counter: -2; LYPLA2 inh: 0; Fam108B counter: 2; PREPL inhibitor: 43*; PME-1 inh: 1

How did CC(C)[C@H](NC(=O)c1ccccc1Cl)C(=O)Nc1ccc(S(=O)(=O)Nc2nccs2)cc1 do in these assays?
PREPL inhibitor: 20

Results for Cc1nn(C(C)C(=O)N2CCc3ccccc32)c(C)c1[N+](=O)[O-] (stereo not drawn) ?
LYPLA1 counter: 1; LYPLA2 inh: 1; Fam108B counter: -2; PREPL inhibitor: 0; PME-1 inh: 4

How did O=C1CC(N2CCN(c3ccccn3)CC2)C(=O)N1c1ccc(F)cc1 (stereo not drawn) do in these assays?
LYPLA1 counter: -2; LYPLA2 inh: -4; Fam108B counter: -1; PREPL inhibitor: 0; PME-1 inh: -9
